An excerpt weighted towards active compounds, which were near 2.8% of everything screened.
S2 tox: reduces viability in counter-screen for ATXN expression inhibitors; 400,000 tested, 0.49% active; Potency, µM (titrated, usually from 56.7 µM), actives largely listed as cytotoxic; S2 cells (HEK-293 line with an ATXN2-luciferase reporter) viability, CellTiter-Fluor protease fluorescence, 24 h; further: nearly all actives have a fitted effect of over 40% in size
Six1-Eya2 blk: inhibitors of human Six1/Eya2 interaction; activity change, % (test concentration not listed); Q15475+O00167; AlphaScreen GST-Six1/His-Eya2 binding, biochemical; stronger effect = lower value; 360,000 tested, 0.56% active; AID 651725; in the data active means activity change below about -65%; inconclusive means mostly about -30% to -63%
Target sequence (O00167 whole entry, looked up): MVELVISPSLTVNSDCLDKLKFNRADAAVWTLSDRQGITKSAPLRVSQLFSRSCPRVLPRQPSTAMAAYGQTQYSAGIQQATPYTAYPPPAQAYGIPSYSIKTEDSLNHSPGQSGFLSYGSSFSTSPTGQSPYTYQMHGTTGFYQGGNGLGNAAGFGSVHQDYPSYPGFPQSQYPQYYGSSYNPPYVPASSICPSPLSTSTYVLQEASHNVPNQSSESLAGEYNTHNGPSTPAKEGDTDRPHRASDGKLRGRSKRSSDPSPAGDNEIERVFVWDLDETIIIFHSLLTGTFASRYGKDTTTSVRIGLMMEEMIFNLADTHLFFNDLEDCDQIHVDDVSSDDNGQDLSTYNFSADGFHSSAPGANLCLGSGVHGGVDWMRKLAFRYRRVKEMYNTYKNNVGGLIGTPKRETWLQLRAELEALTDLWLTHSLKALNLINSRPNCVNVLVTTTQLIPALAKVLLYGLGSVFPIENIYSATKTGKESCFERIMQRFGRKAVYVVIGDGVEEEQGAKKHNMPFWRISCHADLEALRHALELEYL
Target sequence (Q15475 whole entry, looked up): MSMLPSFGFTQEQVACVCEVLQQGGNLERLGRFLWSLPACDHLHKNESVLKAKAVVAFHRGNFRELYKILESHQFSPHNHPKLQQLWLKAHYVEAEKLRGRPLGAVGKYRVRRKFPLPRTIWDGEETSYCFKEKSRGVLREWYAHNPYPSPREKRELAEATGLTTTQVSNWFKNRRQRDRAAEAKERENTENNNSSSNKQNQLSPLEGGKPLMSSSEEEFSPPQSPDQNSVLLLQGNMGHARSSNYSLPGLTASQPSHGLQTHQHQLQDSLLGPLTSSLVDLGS
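GST-Six1 + His-Eya2 (5X stock: 250/500 nM); Tris pH 8.0, 300 mM NaCl, 0.05% BSA, 0.02% Tween 20; GSH donor/Ni acceptor beads; 1 h 37 °C dark; AlphaScreen readout.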
HepG2 tox-1: counter-screen for TGF-b inhibitors: cytotoxicity in HepG2 cells; HepG2 CAGA-GFP viability, ATP luminescence, 18 h; Potency, µM (doses to about 46.1 µM), usual class: cytotoxic; AID 588856; 410,000 tested, 0.76% active
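HepG2 CAGA-GFP cells (1000/well, DMEM with 1% FBS) received compound, then TGF-beta at 500 pg/mL final, and were incubated 18 hours at 37 degrees C. Viability was read by CellTiter-Glo luminescence. Media-only wells were set as complete cell-killing and DMSO as no toxicity.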
CtBP-E1A blk: CtBP/E1A binding inhibition; 340,000 tested, 0.49% active; activity change, % (no concentration beside the values); AlphaScreen GST-E1A/His-CtBP binding, 1536-well; stronger effect = lower value; AID 651724; in the data active means activity change below about -65%; inconclusive means mostly about -30% to -63%
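Protein mix (5X: 125 nM each GST-E1A, His-CtBP) was incubated with pinned compound 2 h at 37 deg C in dark, in 50 mM Tris pH 8.0 buffer with 300 mM NaCl. Glutathione donor and nickel acceptor beads followed; AlphaScreen signal read after 1 h.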
TGFb inhibitor: blocks TGF-b signaling | HepG2 CAGA-GFP TGF-b/SMAD3 reporter, GFP fluorescence, 18 h; TGF-beta stimulated, 500 pg/mL final | Potency, µM (titrated, usually from 46.1 µM), most hits filed as inhibitors | 410,000 tested, 1.2% active; further: nearly all actives have a fitted effect of over 65% in size
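GFP signal (ex488/em500-530) from TGF-beta-stimulated HEPG2 CAGA-GFP cells, 500 pg/mL final, 18 h at 37 degrees C in DMEM plus 1% FBS, normalized to unstimulated and DMSO-stimulated controls.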
ATXN2 expr inh: inhibitors of ATXN2 expression. HEK-293 ATXN2-luciferase reporter, luminescence, 24 h. Potency, µM (titrated, usually from 57 µM), hits mostly inhibitors. 360,000 tested, 0.72% active; further: nearly all actives have a fitted effect of over 55% in size
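qHTS (up to 57 uM final) was run with 24 h compound exposure of reporter cells at 37 °C. Each well was multiplexed: SteadyGlo luminescence measured ATXN2-luciferase expression after a fluorogenic Gly-Phe-AFC viability readout (25 uM final).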
TGFb CAGA inh: TGF-b pathway inhibition, cherry-pick retest; HepG2 CAGA-GFP TGF-b reporter, GFP fluorescence, 18 h; cells stimulated with TGF-beta, 500 pg/mL; 1,600 tested, 63% active; Potency, µM (highest dose often 46.1 µM), actives largely listed as inhibitors; shares compounds with TGFb inhibitor; AID 720534; further: nearly all actives have a fitted effect of over 65% in size
HepG2 tox-2: HepG2 cytotoxicity, TGF-b inhibitor counterscreen; shares compounds with TGFb inhibitor; HepG2 CAGA-GFP viability, ATP luminescence, 18 h; cells stimulated with TGF-beta, 500 pg/mL; Potency, µM (doses to about 46.1 µM), actives largely listed as inhibitors; 1,600 tested, 27% active; further: nearly all actives have a fitted effect of over 70% in size
TGFb CCL64 inh: blocks TGF-b signaling in CCL64 reporter cells | shares compounds with TGFb inhibitor | CCL64 CAGA-GFP reporter, TGF-b stimulated, GFP fluorescence, 18 h | Potency, µM (series often up to 46.1 µM), actives largely listed as inhibitors | 1,600 tested, 41% active | AID 720536; further: nearly all actives have a fitted effect of over 65% in size
COP TGFb inh: blocks TGF-b signaling in HepG2 COP reporter; shares compounds with TGFb inhibitor; HepG2 COP-GFP TGF-b reporter, GFP fluorescence, 18 h; cells stimulated by added recombinant TGF-beta; Potency, µM (highest dose often 46.1 µM), usual class: inhibitors; 1,600 tested, 3% active; further: nearly all actives have a fitted effect of over 70% in size
Numbers stand for hits; . = inactive; ? = inconclusive; / = not tested or not shown. Unless noted, the call rests on the fitted dose curve; in most records, active means well fitted curve in the direction sought with a large enough effect; inconclusive means small, poorly fitted or top-dose-only effect, or another doubt; inactive means no such curve, though single readings can be large; an effect the other way counts as inactive or inconclusive.

SMILES | S2 tox | Six1-Eya2 blk | HepG2 tox-1 | CtBP-E1A blk | TGFb inhibitor | ATXN2 expr inh | TGFb CAGA inh | HepG2 tox-2 | TGFb CCL64 inh | COP TGFb inh
Cc1noc(C)c1COc1ccccc1C(=O)N(C)Cc1ccc(C(C)(C)C)cc1 | . | . | . | / | 11.2µM | / | 16.4µM | ? | ? | .
O=C1C(NS(=O)(=O)c2cccs2)=C(N2CCN(Cc3ccccc3)CC2)C(=O)c2ccccc21 | . | -71.7 | 10µM | / | 8.91µM | / | ? | . | . | .
CCn1c(SCC(=O)N/N=C/c2ccc(OC)c(OC)c2)nc2ccccc21 | . | . | . | . | . | . | / | / | / | /
Cc1cccc(N(C(=O)C(F)(F)F)C(C(=O)NC2CCCCC2)c2cccs2)c1 (stereo not drawn) | . | . | . | . | . | . | / | / | / | /
Cc1c(-c2ccc(Cl)cc2)c(=O)oc2ccc(OC(=O)N3CCOCC3)cc12 | / | / | . | / | ? | / | / | / | / | /
Cc1cc(C(=O)Nc2cccc(F)c2)c2c(C)nn(-c3cccc(Cl)c3C)c2n1 | . | / | . | / | . | . | / | / | / | /
CC1(Cc2cccc(F)c2)C(=O)Nc2ccc(S(=O)(=O)NC3CCCCC3)cc21 (stereo not drawn) | ? | . | . | . | . | ? | / | / | / | /
COc1ccccc1Cc1c(-c2ccc(C)cc2)nc2c(C)cc(Br)cn12 | ? | . | . | . | ? | . | / | / | / | /
CCSc1ccccc1C(=O)n1nnc2ccccc21 | . | . | . | . | 11µM | . | 5.8µM | ? | ? | .
COc1cccc(-c2nc(N3CCN(c4ccccc4)CC3)c3ccccc3n2)c1O | . | . | . | . | . | . | / | / | / | /
NC(=O)CC(NC(=O)Cc1ccc(Br)cc1)c1ccc(N2CCN(c3ccccn3)CC2)c([N+](=O)[O-])c1 (stereo not drawn) | ? | . | . | . | 7.94µM | ? | ? | ? | . | .
Cc1cc(C)n(-c2cccc(C(=O)NCC3Cc4cc(Cl)cc(-c5cnccn5)c4O3)c2)n1 (stereo not drawn) | . | / | / | / | / | / | / | / | / | /
Cc1ccc(CS(=O)(=O)c2ncc(Cl)c(C(=O)Nc3ccc(OC(F)F)cc3)n2)cc1 | ? | . | 18µM | . | 10µM | ? | 8.2µM | 16µM | 3.3µM | ?
COc1ccc(/C=C/C(=O)NC(=S)Nc2ccc(S(=O)(=O)Nc3cc(C)on3)cc2)cc1 | . | . | . | . | ? | . | / | / | / | /
COc1ccccc1Cc1c(-c2ccco2)nc2c3ccccc3ccn12 | . | ? | / | . | / | . | / | / | / | /
O=C(Cn1nnc(-c2ccccc2)n1)N/N=C/c1cc([N+](=O)[O-])ccc1O | ? | ? | . | . | . | ? | / | / | / | /
COc1ccccc1Cc1c(-c2ccco2)nc2c(C)cc(Br)cn12 | ? | ? | . | . | 8.9µM | 8.9µM | 7.3µM | 9.2µM | 4.6µM | ?
CC(=O)c1ccc(NC(=O)c2cc(-c3ccc(C)s3)nc3ccccc23)cc1 | . | / | . | / | ? | . | / | / | / | /
Cc1ccc(-c2nn3c(C)nnc3s2)cc1NC(=O)c1ccc(-c2cccc(Cl)c2)o1 | ? | . | . | . | ? | ? | / | / | / | /
O=C(Nc1cccc(S(=O)(=O)N2CCOCC2)c1)C1CCCCN1S(=O)(=O)c1ccccc1 (stereo not drawn) | . | ? | . | ? | . | . | / | / | / | /
CC(C)C[C@H]1CN([C@@H](CC(C)C)CN2CCC[C@@H]2CN2C(=S)NC[C@@H]2Cc2ccc(O)cc2)C(=S)N1CCc1ccccc1 | ? | . | . | . | 10µM | ? | 13µM | ? | 16µM | .
O=C(CSc1nnnn1C1CC1)N1CCN(c2cccc(Cl)c2)CC1 | . | . | . | . | . | . | / | / | / | /
CCCNC(=O)C1(C)CCN(CCC(=O)c2ccc(Br)cc2)C1 (stereo not drawn) | . | . | . | . | ? | . | / | / | / | /
C=CCNC(=O)c1onc(CSc2ccc(F)cc2)c1C(=O)NCCOC | . | . | . | . | ? | . | . | . | . | .
CCOc1ccccc1CNC(=O)c1ccc(Sc2ccc(Cl)cc2)c(NC(C)=O)c1 | . | . | . | . | ? | . | ? | . | ? | .
SMILES | S2 tox | Six1-Eya2 blk | HepG2 tox-1 | CtBP-E1A blk | TGFb inhibitor | ATXN2 expr inh | TGFb CAGA inh | HepG2 tox-2 | TGFb CCL64 inh | COP TGFb inh
Cc1ccc(-c2c(C(=O)Nc3ccccc3F)oc(=O)c3ccccc23)cc1 | . | / | . | / | . | . | / | / | / | /
CS(=O)(=O)c1ccc(C(=O)OCC(=O)NC(=O)C2CCCCC2)cc1[N+](=O)[O-] | / | . | . | / | 10µM | / | 12µM | ? | ? | ?
O=C(Nc1ccc(C(F)(F)F)cc1)N1CCN(c2ccnc3cc(Cl)ccc23)CC1 | ? | . | . | . | 11µM | ? | 23µM | ? | ? | .
CN(C)CC(C)(O)c1ccc2c(c1)CN(Cc1cnn(-c3ccccc3)c1)CCO2 (stereo not drawn) | . | / | / | / | / | / | / | / | / | /
NC(Cc1ccc(C(F)(F)F)cc1)c1csc(Nc2ncccn2)n1 (stereo not drawn) | ? | ? | . | ? | . | . | / | / | / | /
Cc1ccc(-n2cc(CNCCc3cscn3)c(-c3ccc(F)cc3)n2)cc1 | ? | . | . | . | ? | ? | / | / | / | /
O=C(CCc1nc2ccccc2s1)N1CCOc2ccc(CN3CCc4sccc4C3)cc2C1 | . | / | / | / | / | / | / | / | / | /
Cc1ccc2c(c1)COc1c3ccc(C(=O)NCC4CC4)cc3nn1-2 | ? | . | . | / | ? | ? | / | / | / | /
Cc1nc(-c2ccc(S(=O)(=O)N3CCN(C4c5ccccc5-c5ccccc54)CC3)s2)cs1 | . | . | . | . | . | . | / | / | / | /
